Screening data from PubChem BioAssay.
IP6K1 inhibitor = inhibitors of human IP6K1; Q92551; IP6K1 kinase, ADP-Glo luminescence, 2 h; stronger effect = lower value; activity change, % (series mostly up to about 58 µM); 140,000 tested, 0.81% active; AID 1645851; in the data active means activity change below about -25%; further: on the % scale 0 is the no-effect control and ±100 the full control effect
Target sequence (Q92551 whole entry, looked up): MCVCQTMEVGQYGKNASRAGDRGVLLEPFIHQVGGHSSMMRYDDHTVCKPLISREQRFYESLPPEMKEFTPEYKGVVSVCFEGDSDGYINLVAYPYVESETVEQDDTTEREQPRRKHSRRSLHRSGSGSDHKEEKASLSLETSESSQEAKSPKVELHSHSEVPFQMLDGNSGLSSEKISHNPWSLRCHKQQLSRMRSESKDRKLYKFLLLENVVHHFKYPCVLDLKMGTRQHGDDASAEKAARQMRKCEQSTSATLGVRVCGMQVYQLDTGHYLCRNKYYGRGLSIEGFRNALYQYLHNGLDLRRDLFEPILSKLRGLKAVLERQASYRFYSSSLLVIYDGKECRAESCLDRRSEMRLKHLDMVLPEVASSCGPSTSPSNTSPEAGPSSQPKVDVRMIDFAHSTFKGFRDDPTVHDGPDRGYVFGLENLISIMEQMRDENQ
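ADP-Glo luminescence measures ADP made by human IP6K1 during a 2 h RT reaction with ATP/IP6 (mix at 1.3 mM/130 uM); top library doses 57.5 and 19.1 uM final.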
SNCA viab count = reduces viability of HEK-293 SNCA reporter cells | HEK-293-SNCA-luc viability, GF-AFC fluorescence, 24 h | Potency, µM (highest dose often 57.1 µM), without a hit: at the top dose activity change, negative = cytotoxicity, usual class: cytotoxic | 150,000 tested, 0.12% active;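 further: potency means the concentration at half of the fitted maximal effect; 0% = DMSO-treated cells and -100% = medium-only wells without cells; nearly all actives have a fitted effect of over 30% in size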
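Cytotoxicity counterscreen: after 24 h compound treatment of genome-edited SNCA-luciferase HEK-293 cells, live-cell protease substrate GF-AFC read by fluorescence after 30 min; activity scaled between DMSO (0%) and medium-only (-100%), curves Hill-fitted.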
SNCA expr inhib = SNCA gene expression inhibition. Potency, µM (titrated, usually from 57.2 µM), for the others: top-dose activity change, negative = inhibition, most hits filed as inhibitors. 140,000 tested, 0.17% active. HEK-293 SNCA-luciferase knock-in, luminescence, 24 h;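 further: potency means the concentration at half of the fitted maximal effect; plate controls were DMSO cells for no effect and cell-free wells for full effect; nearly all actives have a fitted effect of over 45% in size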
KDM5B inh = inhibitors of human KDM5B histone demethylase; Q9UGL1; KDM5B demethylase, FDH-coupled NADH fluorescence (FDH is formaldehyde dehydrogenase); Potency, µM (top dose mostly 57.7 µM), usual class: inhibitors; 220,000 tested, 2.6% active; further: potency means the concentration at half of the fitted maximal effect; 0% is about no effect; nearly all actives have a fitted effect of over 70% in size
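Inhibition is measured as reduced NADH fluorescence generation from FDH coupling to formaldehyde release. Truncated KDM5BΔAP at 200 nM final acts on H3K4me3 peptide (12.5 µM in substrate mix) in pH 7.5 HEPES buffer with Tween-20, 30 min, room temperature.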
Numbers without * were called inactive; i = inactive; ? = inconclusive; / = no result given; [ ] = remark or other dose. This is a sample that favours compounds with a hit; in the whole collection about 2.9% have one here. Unless noted, the call rests on the fitted dose curve; in most records, active means well fitted curve in the direction sought with a large enough effect; inconclusive means small, poorly fitted or top-dose-only effect, or another doubt; inactive means no such curve, though single readings can be large; an effect the other way counts as inactive or inconclusive.

SMILES | IP6K1 inhibitor | SNCA viab count | SNCA expr inhib | KDM5B inh
COc1ccc(CN2Cc3[nH]cnc3C[C@H]2C(=O)NC2CCCCC2)c2ccccc12 | 15 | -27%[87.6 µM] | -1%[87.6 µM] | 35µM*
CNC(=O)[C@@H]1CN(C(=O)c2cc3cc(OC)ccc3[nH]2)C[C@H]1COC | 7 | -1% | -8% | 32µM*
Cc1nn(-c2ccc(F)cc2)c(C)c1CNC(=O)C1NCCc2[nH]cnc21 (stereo not drawn) | 0 | 1% | 8% | 13µM*
COc1ccc(CC(=O)NC(C)C(=O)N2CCN(c3ccccn3)CC2)cc1Cl (stereo not drawn) | 0 | 6% | -7% | ?
Cc1ccc(-c2ccc3nnc(CNC(=O)c4ccc(Cl)cc4)n3n2)cc1 | -6 | -7% | 21% | ?
Cc1ccc(-c2ccc3nnc(CNC(=O)c4cc(C)ccc4C)n3n2)cc1 | -15 | 0% | 2% | ?
CCC(C)NC(=O)/C(C#N)=C/c1c(C)[nH]c2ccccc12 (stereo not drawn) | / | / | / | i
O=C(NCc1ccccc1)c1nc2c(o1)CCN(Cc1ccc(F)c(Cl)c1)CC2 | 2 | -8%[87.6 µM] | -25%[87.6 µM] | 28µM*
CCC(NC(=O)C1CCCO1)C12CC3CC(CC(C3)C1)C2 (stereo not drawn) | / | / | / | i
O=C(c1n[nH]c2c1CCCC2)N1CCCC2(C1)Nc1cccnc1NC2=NC1CCCC1 (stereo not drawn) | 0 | -14% | -19% | 25µM*
Fc1ccc(CNCCN2CCCC2)c(F)c1 | / | / | / | i
COc1ccc(CNC(=O)N2CCC(Cc3nc(-c4ccncc4)n[nH]3)C2)cc1 (stereo not drawn) | 3 | 5% | -17% | i
CC(=O)N1CCCN(C(=O)c2ccc3c(c2)NC(C)(CCCCc2ccccc2)CO3)CC1 (stereo not drawn) | -8 | -5% | -15% | i
CCC1(N2CCN(S(=O)(=O)c3ccc(F)cc3F)CC2)CCN(C(=O)C(C)C)C1 (stereo not drawn) | -4 | 6% | 15% | i
CCOCCNc1ncnc2c1CN(C1CCCNC1)C(=O)CN2C (stereo not drawn) | 2 | 13% | ? | ?
CCCCCNS(=O)(=O)c1ccc(N2CCCCS2(=O)=O)cc1 | 7 | 14% | -3% | i
Cc1ccc(CC(=O)N2CCCN(c3cc(-c4ccccc4)[nH]n3)CC2)cc1 | -7 | -15% | ? | 28µM*
CCOC(=O)N1CCC(N2CCc3nc(-c4ccc(Cl)cc4)[nH]c3C2)C1 (stereo not drawn) | 13 | -6% | 24% | 22µM*
Oc1ccccc1CN1CCNc2cnc(OCc3cccnc3)cc2C1 | -16 | -1%[87.6 µM] | -35%[87.6 µM] | ?
COCCN1Cc2ccc(Nc3ccc(OC)cc3)nc2C(C)(C(=O)Nc2ccccc2)C1 (stereo not drawn) | -9 | 2% | -3% | 32µM*
CCO[C@H]1CN(C(=O)c2nc3ccccc3[nH]c2=O)C[C@@H]1O | 32 | -9% | 9% | 25µM*
COc1ccc(Cl)cc1-c1cc2c(cn1)CN(Cc1cccnc1)CCN2 | -14 | 0%[87.6 µM] | 64%[87.6 µM] | 32µM*
CN1Cc2ccc(Nc3ccccc3)nc2C(C)(C(=O)NCc2cccs2)C1 (stereo not drawn) | 17 | -22%[87.6 µM] | -15%[87.6 µM] | 32µM*
CCOC(=O)N1CCN(Cc2nc3cc(NC(C)=O)ccc3n2C(C)C)CC1 | -10 | -11% | -22% | ?
COCC(=O)Nc1ccc(-c2noc([C@@H]3CCCN3Cc3cc4ccccc4o3)n2)cn1 | 19 | -5%[87.6 µM] | -7%[87.6 µM] | 32µM*
SMILES | IP6K1 inhibitor | SNCA viab count | SNCA expr inhib | KDM5B inh
CC(=O)N1CCc2cc(NC(=O)CCc3ncc(-c4ccccc4F)o3)ccc21 | / | / | / | i
O=C(NCc1nnc2ccc(-c3ccccc3)nn12)c1ccc(F)cc1Cl | -5 | -12% | 1% | 28µM*
C=C(C)C(=O)OC1CC2(C)OC(=CC2=O)C(=C)CC2OC(=O)C(=C)C12 (stereo not drawn) | -11 | 12µM* | / | /
Cc1noc(C)c1[S+](=O)([O-])NC1CCN(Cc2cccc(-c3cccs3)c2)CC1 | -6 | 5%[12.5 µM] | 3% | /
O=C(c1ccc2ncccc2c1)N1CCc2c(nc3cc[nH]n3c2=O)C1 | 31 | 0% | 78% | ?
CCC(C)NC(=O)N1CCC2(CC1)CN(Cc1ccc(OC)cc1)C2=O (stereo not drawn) | -12 | -1% | -1% | /
O=C(c1ccc(Cl)cc1)N1CC2(CCCN2CC2CCCCC2)Cc2ccccc21 (stereo not drawn) | 3 | 3% | -6% | 56µM*
Cc1cnc(C(=O)N2CCCC(c3nnc4n3CCN(C3CCCC3)C4)C2)cn1 (stereo not drawn) | -10 | 3% | ? | /
Cc1noc(-c2cccc(OC3CN(C(=O)c4cccc5[nH]ccc45)C3)c2)n1 | -3 | 2% | 20% | 28µM*
COc1ccc(-c2cn3cc(C(=O)NCC4CC4)nc3s2)cc1 | 2 | 6%[87.6 µM] | 123%[87.6 µM] | /
CCN(CC1CCCO1)C(=O)c1ccc2nc(-c3ccc(F)cc3)cn2c1 (stereo not drawn) | -14 | -10% | 26% | 22µM*
CCOC(=O)[C@@H]1CN(C(=O)NCc2ccccc2)[C@H]2c3ccccc3O[C@@H]12 | 15 | / | / | /
Cc1ccc(-c2ccc3nnc(CNC(=O)C4(c5ccccc5)CC4)n3n2)cc1 | 13 | -9% | -17% | 28µM*
COc1cc(-c2ccnc3nc(CCc4ccccc4)nn23)cc(OC)c1OC | 13 | 2% | 7% | 14µM*
COC[C@@H]1CN(c2cnccn2)C[C@H]1C(=O)NCc1ccccc1F | 0 | ? | -6% | 20µM*
O=C(NC1CCN(CCCCC2(C(=O)NCC(F)(F)F)c3ccccc3-c3ccccc32)CC1)c1ccccc1-c1ccc(C(F)(F)F)cc1 | -17 | ? | / | /
O=C(CC1CCCCC1)NCc1nnc2c(-c3nc(C4CC4)no3)cccn12 | 12 | -2% | 35% | 16µM*
Cc1cccc(C(=O)NC2CCCN(Cc3ccc(-c4cc(C)cc(C)c4)cc3)C2)c1 (stereo not drawn) | 4 | 3%[12.5 µM] | -24% | /
O=C(NC1CC1)c1ccc2nccn2c1 | 7 | 4%[87.6 µM] | 19%[87.6 µM] | /
COc1cc(F)ccc1-c1nccc2c(=O)cc(N(C)C3CCOCC3)oc12 | -11 | 7%[87.6 µM] | ? | 40µM*
c1cncc(COc2cc3c(cn2)NCCN(CC2CCCCC2)C3)c1 | -15 | 1%[87.6 µM] | 17%[87.6 µM] | 25µM*
COc1cccc(-c2ncc(CNC(=O)C3NCCc4[nH]cnc43)s2)c1 (stereo not drawn) | 7 | -1% | 72% | 20µM*
Cc1ccc(S(=O)(=O)c2nc(-c3ccco3)oc2SCC(=O)c2ccc(Cl)cc2)cc1 | -7 | -13% | -17% | i
Cc1cc(-c2cc3c(cn2)CN(CC2CCOCC2)CCN3)ccn1 | -1 | 5%[87.6 µM] | 56%[87.6 µM] | 35µM*
O=C(NCc1nnc2ccc(-c3ccc(F)cc3)nn12)c1ccoc1 | 16 | -5% | -16% | ?
COc1ccc(-c2ccc3nc(-c4cccc(Cl)c4)oc3c2)c(OC)c1OC | -4 | 10% | -7% | 7.9µM*
O=C(CCNc1c(-c2cccc(F)c2)nc2cnccn12)NCc1ccc(Cl)cc1 | 5 | ? | 5% | 28µM*
O=C1CC(c2ccccc2)N(Cc2ccccn2)CCCCCN1 (stereo not drawn) | 7 | ? | 7% | i
